Results reported in a collection of fitness landscapes (doi:10.1016/j.celrep.2020.107928).
In all, about 81,000 sequences were measured (“one-hybrid fitness for binding NBS DNA”: median about -0.1, highest 2% from about 0.36 on). Only a selection was taken, and the highest values are over-represented in it overall.

B1: Caulobacter ParB omega fusion; a variant is named by its letters at X, in order, B8GW30 (parent)
chain: MESVVVGEPGMSEGRRGLGRGLSALLGEVDAAPAQAPGEQLGGSREAPIEILQRNPDQPRRTFREEDLEDLSNSIREKGVLQPILVRPSPDTAGEYQIVAGERAWRAAQRAGLKTVPIMVRELDDLAVLEIGIIENVQRADLNVLEEALSYKVLMEKFERTQENIAQTIGKSXSHVANXMRLLXLPDEVQSYLVSGELTAXHARAIAAAADPVALAKQIIEGGLSVRETEALARKAPNLSAGKSKGGRPPRVKDTDTQALESDLSSVLGLDVSIDHRGSTGTLTITYATLEQLDDLCNRLTRGI

Variants of: B1
Experiment: one-hybrid fitness for binding NBS DNA (the Noc-binding site; scaled: cognate 1, non-cognate 0); higher = stronger binding
Settings: with NBS DNA site
Summary of the method: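 Bacterial one-hybrid selection in E. coli USO rpoZ- hisB- pyrF- with a HIS3 reporter carrying the site 19 bp from the promoter, screening Caulobacter ParB libraries with four specificity codons randomised (NNS). Cells grew 48 hours at 37°C on M9-minus-histidine plus 0.1 mM IPTG and 5 mM 3-AT. Plasmids before and after selection were Illumina-sequenced, three replicate libraries pooled, and variants under 10 reads dropped. Fitness is the log change in variant-to-wild-type read ratio, rescaled to cognate 1, non-cognate 0.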

| Variant | one-hybrid fitness for binding NBS DNA |
| --- | --- |
| RIDR | ≤ 0.2 |
| RWNR | 0.436 |
| RSNR | 0.526 |
| RSDR | ≤ 0.2 |
| RPNR | ≤ 0.2 |
| RFNR | 0.325 |
| RCNR | 0.586 |
| GSSG | ≤ 0.2 |
| PGTF | ≤ 0.2 |
| LPSK | ≤ 0.2 |
| PGGS | ≤ 0.2 |
| RQIG | ≤ 0.2 |
| MIKI | ≤ 0.2 |
| NGIR | ≤ 0.2 |
| FGEY | ≤ 0.2 |
| RHNN | ≤ 0.2 |
| RHDR | 0.216 |
| RHNR | 0.539 |
| NDST | ≤ 0.2 |
| SAPN | ≤ 0.2 |
| YTYC | ≤ 0.2 |
| NRYR | ≤ 0.2 |
| NRRR | 0.251 |
| QRQR | 0.987 |
| DRRR | 0.215 |
| QRRR | 1.1 |

| Variant | one-hybrid fitness for binding NBS DNA |
| --- | --- |
| DRYR | ≤ 0.2 |
| QRSG | 0.339 |
| QRSR | 0.997 |
| QRSF | 0.262 |
| NRQR | ≤ 0.2 |
| QRQL | 0.255 |
| QRYR | 0.924 |
| RCHV | ≤ 0.2 |
| LHEL | ≤ 0.2 |
| TCPE | ≤ 0.2 |
| KYMS | ≤ 0.2 |
| QRDR | 0.679 |
| QRGR | 1.04 |
| NRGR | ≤ 0.2 |
| QRLQ | 0.327 |
| DRGR | ≤ 0.2 |
| QDCR | ≤ 0.2 |
| QRLF | 0.238 |
| QRLR | 0.945 |
| QRCR | 0.981 |
| DRCR | ≤ 0.2 |
| DAMG | ≤ 0.2 |
| RDCF | ≤ 0.2 |
| SWLF | ≤ 0.2 |
| THYV | ≤ 0.2 |
| EPRD | ≤ 0.2 |

| Variant | one-hybrid fitness for binding NBS DNA |
| --- | --- |
| AGTM | ≤ 0.2 |
| AMGA | ≤ 0.2 |
| QRHR | 1.06 |
| QRNR | 1.03 |
| NRNR | ≤ 0.2 |
| DRHR | ≤ 0.2 |
| DRNR | ≤ 0.2 |
| NRHR | ≤ 0.2 |
| TTSN | ≤ 0.2 |
| DLQW | ≤ 0.2 |
| DYWR | ≤ 0.2 |
| QHAR | 0.523 |
| QHAH | ≤ 0.2 |
| QHAN | ≤ 0.2 |
| QHFN | ≤ 0.2 |
| QHFS | ≤ 0.2 |
| QHFR | 0.408 |
| GISW | ≤ 0.2 |
| ACMF | ≤ 0.2 |
| RFMI | ≤ 0.2 |
| EHLG | ≤ 0.2 |
| SCYH | ≤ 0.2 |
| MRMG | ≤ 0.2 |
| RYNP | ≤ 0.2 |
| RYDT | 0.204 |
| RYRT | 0.664 |

| Variant | one-hybrid fitness for binding NBS DNA |
| --- | --- |
| RYWT | 0.281 |
| RYLH | ≤ 0.2 |
| RYNT | 0.514 |
| RYVT | 0.229 |
| RYLT | 0.366 |
| RYLD | ≤ 0.2 |
| RYKT | 0.604 |
| RYYT | 0.349 |
| RYPT | ≤ 0.2 |
| LHLS | ≤ 0.2 |
| ILDG | ≤ 0.2 |
| GDTF | ≤ 0.2 |
| TMRI | ≤ 0.2 |
| MQPC | ≤ 0.2 |
| MRDI | ≤ 0.2 |
| WQSY | ≤ 0.2 |
| RYFT | ≤ 0.2 |
| RYCG | ≤ 0.2 |
| RYAT | 0.461 |
| RYCT | 0.372 |
| RYAH | ≤ 0.2 |
| RYCC | ≤ 0.2 |
| TALL | ≤ 0.2 |
| HITC | ≤ 0.2 |
| LYGC | ≤ 0.2 |
| QHWN | ≤ 0.2 |

| Variant | one-hybrid fitness for binding NBS DNA |
| --- | --- |
| NTRT | ≤ 0.2 |
| QTWH | ≤ 0.2 |
| QHWT | 0.375 |
| QTWD | ≤ 0.2 |
| DTRT | ≤ 0.2 |
| QTWT | 0.543 |
| QHWD | ≤ 0.2 |
| QTYT | 0.572 |
| QTRT | 0.891 |
| DQMC | ≤ 0.2 |
| HTHS | ≤ 0.2 |
| SPAK | ≤ 0.2 |
| IRFR | ≤ 0.2 |
| WCIR | ≤ 0.2 |
| QSWT | 0.348 |
| QPWT | ≤ 0.2 |
| QTNT | 0.71 |
| QTSC | 0.214 |
| QTSF | ≤ 0.2 |
| QTST | 0.61 |
| QTDT | 0.448 |
| QTND | 0.227 |
| QTNP | ≤ 0.2 |
| QCWT | 0.461 |
| IHPM | ≤ 0.2 |
| MVSY | ≤ 0.2 |

| Variant | one-hybrid fitness for binding NBS DNA |
| --- | --- |
| TTTW | ≤ 0.2 |
| HGWD | ≤ 0.2 |
| LSVE | ≤ 0.2 |
| EWQK | ≤ 0.2 |
| GLRI | ≤ 0.2 |
| TRMF | ≤ 0.2 |
| IGRY | ≤ 0.2 |
| TTSQ | ≤ 0.2 |
| TCVR | ≤ 0.2 |
| TSSQ | 0.493 |
| TRSQ | ≤ 0.2 |
| TSVQ | ≤ 0.2 |
| TPKQ | ≤ 0.2 |
| TPKR | 0.351 |
| TCVT | ≤ 0.2 |
| TPKT | ≤ 0.2 |
| TPVQ | 0.763 |
| TPVT | 0.375 |
| TPVR | 0.513 |
| VMCN | ≤ 0.2 |
| SSHR | 0.261 |
| WIIS | ≤ 0.2 |
| QDAC | ≤ 0.2 |
